This is a sample that favours compounds with a hit; in the whole collection about 7.1% have one here.
Marburg entry = blocks Marburg virus binding or cell entry; Marburg virus pseudotype entry/binding inhibition, cell-based; Potency, µM (titrated, usually from 49.2 µM), without a hit: at the highest dose activity change, negative = inhibition, actives largely listed as inhibitors; hit rate 6.5% among 18,000; AID 720532
Lassa entry = inhibitors of Lassa virus binding or entry into cells; hit rate 4.1% among 18,000; Lassa virus pseudotyped entry inhibition, cell-based qHTS; Potency, µM (titrated, usually from 49.2 µM), without a hit: at the highest dose activity change, negative = inhibition, actives largely listed as inhibitors
Numbers without * were called inactive; u = inconclusive; x = not tested or not shown; ! = a repeat was not active; [ ] = another dose, or the depositor's remark. Calls come from the whole dose curve; tested in HEK293 cells. % is set by controls: 0 for no effect and ±100 for the full control effect; potency is the fitted concentration of half-maximal effect.

SMILES	Marburg entry	Lassa entry
Cc1ccc(NC(=O)CC2CC2)cc1-c1ccc(C(=O)NCC2CC2)cc1	-6%	x
Cc1cc(=O)oc2cc(OCc3cn(CC(=O)c4ccc(O)cc4)nn3)ccc12	22%	12%
O=C(/C=C/c1ccc(O)cc1)c1ccc(O)cc1O	22%	9%
COc1cccc([C@@H]2Oc3ccc(Br)cc3C(=O)[C@@H]2OC(=O)Nc2cc(OC)c(OC)c(OC)c2)c1	5%[8.59 µM]	-10%[8.59 µM]
Cc1nc(Nc2ncc(C(=O)Nc3c(C)cccc3Cl)s2)cc(N2CCN(CCO)CC2)n1	13µM*	u
c1ccc(-c2nc(-c3cccc4ccccc34)c(Nc3ccc4ccccc4c3)o2)cc1	4%	1%
CCCC[C@@H](C)/C=C(C)/C=C(\C)C(=O)NC1=C[C@@](O)(/C=C/C=C/C=C/C(=O)NC2=C(O)CCC2=O)[C@@H]2O[C@@H]2C1=O	5.6µM*	16µM*
CCCCCCCC/C=C\CCCCCCCC(=O)NC(C)C(=O)O (configuration not stated)	2%	6%
COC(=O)C1=C(C)N(CC2CC2)C(=O)NC1c1ccc(Br)cc1 (configuration not stated)	77%[8.59 µM]	-8%[8.59 µM]
C=CCN1C(=O)[C@@]2(CC(C)=C[C@@H](COc3ccccc3)O2)c2ccccc21	2%[8.59 µM]	7%[8.59 µM]
COc1ccc(COc2ccc(Cc3cnc(N)nc3N)cc2OC)cc1	-17%	158%
CC12C=C(C=CCCc3ccco3)C(C)(C1)[C@H](CCc1ccco1)CC2=O (some centres not stated)	29%[8.59 µM]	-24%[8.59 µM]
Cc1ccc(C(=O)NC2CCCCC2)cc1-c1ccc(C(=O)NCC2CC2)cc1	-1%	x
CCCCCC(=O)N1C[C@H](n2cc(COC(=O)c3ccccc3)nn2)[C@@H](O)C[C@H]1c1ccc(OC)cc1	9%	11%
O=C(c1ccc([N+](=O)[O-])cc1)N1[C@H](COCc2ccccc2)C=CS1(=O)=O	-20%	-20%
Cc1cc(C)c(-c2cc([C@H](C)ON=C[C@@H](C)[C@H](OCc3ccccc3)C(C)C)on2)c(C)c1	6%[8.59 µM]	-2%[8.59 µM]
C=C[C@]1(C)C[C@@H](OC(=O)CSC(C)(C)CNC(=O)[C@H](N)C(C)C)[C@]2(C)[C@H](C)CC[C@]3(CCC(=O)[C@H]32)[C@@H](C)[C@@H]1O	13µM*	0%
N#Cc1ccc2c(c1)C[C@]1(c3ccsc3)OC3=C(C(=O)OC4(CCCCC4)C3)[C@H]2O1	u	-4%[8.59 µM]
CCCCN1CC(COCc2ccccc2)Oc2cccc(Oc3ccccc3)c2S1(=O)=O (configuration not stated)	-42%	4µM*
CC1(C)CCC2=C(O1)c1ccccc1C(=O)C2=O	11µM*	7.1µM*
CCOC(=O)CN1C(=O)N(CC)C(C)=C(C(=O)OC)C1c1ccccc1 (configuration not stated)	u	-25%[8.59 µM]
C[C@H]1CN(c2ccccc2)C(=O)[C@H]1CC(=O)Nc1ccc(Br)cc1	-9%	25%
Nc1ccccc1S(=O)(=O)Nc1cccc2cccnc12	7.1µM*	18µM*
CCCC(C)(C)C(=O)Nc1ccc(Cl)cc1	9%	8%
Cc1ccc(C2(O)CCN(CCCC(=O)c3ccc(F)cc3)CC2)cc1	u	-18%
SMILES	Marburg entry	Lassa entry
CCC(Sc1ccccc1)C(=O)OC1CC2CCC(C1)N2C (configuration not stated)	8.9µM*	-12%
CN(C)CCCSC(=N)N	14µM*!	-1%
CCN(CC)CCCN=C1NC(c2cccc(C(F)(F)F)c2)C(C(=O)OC)=C(C)N1CC (configuration not stated)	-10%[8.59 µM]	-29%[8.59 µM]
C#CCCCON=C1C[C@@H](O)[C@H](O)[C@H]2[C@@H]3C(=O)N(c4cccc(Oc5ccccc5)c4)C(=O)[C@@H]3CC[C@@H]12	31%[8.59 µM]	8%[8.59 µM]
COC(=O)c1ccccc1O	-10%	-6%
CNCCC(Oc1ccc(C(F)(F)F)cc1)c1ccccc1 (configuration not stated)	7.1µM*	18µM*!
COc1cc(/C=C/C(=O)N2CCCCC2=O)cc(OC)c1OC	13µM*	11µM*
C=CCNC(=O)[C@H]1C=C(OC)C(=O)C[C@H](c2ccccc2)[C@H]1C	9%[8.59 µM]	-24%[8.59 µM]
COC(=O)C1=C(C)N(Cc2ccccc2)C(=NCCc2ccccn2)NC1c1cccc(F)c1 (configuration not stated)	-21%[8.59 µM]	-8%[8.59 µM]
CN(C)CC/C=C1\c2ccccc2COc2ccccc21	10µM*	-16%
C[C@H]1CC[C@]2(NC1)O[C@H]1C[C@H]3[C@@H]4CC[C@H]5C[C@@H](O[C@@H]6O[C@H](CO)[C@H](O[C@@H]7O[C@H](CO)[C@@H](O)[C@H](O[C@@H]8OC[C@@H](O)[C@H](O)[C@H]8O)[C@H]7O[C@@H]7O[C@H](CO)[C@@H](O)[C@H](O)[C@H]7O)[C@H](O)[C@H]6O)CC[C@]5(C)[C@H]4CC[C@]3(C)[C@H]1[C@@H]2C	4.5µM*	14µM*
CCCCCCC#C[C@@H]1C=C[C@H](OC(=O)OCC)[C@@H](COC(=O)OCC)O1	-12%[8.59 µM]	-29%[8.59 µM]
CCN(CC)CC(O)CN1CCCCc2nc(C)c(C)cc21 (configuration not stated)	-8%[8.59 µM]	-17%[8.59 µM]
CC(C)OC(=O)[C@H](C)NC(=O)N1CCc2nc(-c3ccccc3)c3c(c2C1)CO[C@@H](C)C3	-2%[8.59 µM]	-9%[8.59 µM]
O=C(NC(NC(=S)Nc1ccc(F)c([N+](=O)[O-])c1)C(Cl)(Cl)Cl)C(c1ccccc1)c1ccccc1 (configuration not stated)	11µM*	11µM*
CCN(CC)C(C)CN1c2ccccc2Sc2ccccc21 (configuration not stated)	1.6µM*	14µM*
CN(C)C(=O)OC1=C(c2ccccc2)Sc2ccccc2-n2cccc21	-18%	u
COc1cccc([C@@H]2Oc3ccc(Br)cc3C(=O)[C@@H]2O)c1	31%[8.59 µM]	34%[8.59 µM]
CC(C)ON(C(C(=O)NO)C(C)C)S(=O)(=O)c1ccc(-c2ccccc2)cc1 (configuration not stated)	6.3µM*	6.3µM*
CC(C)N=C(N)/N=C(\N)Nc1ccc(Cl)cc1	-4%[17.8 µM]	0%[17.8 µM]
O=S1(=O)c2cccc(Cl)c2OC[C@H](c2ccccc2)N1Cc1ccc(F)cc1F	u	-6%
C=CCCCN1C=C(C(C)=O)C(c2ccccc2)NC1=O (configuration not stated)	18%[8.59 µM]	28%[8.59 µM]
COC(=O)c1ccc(CN2C(=O)[C@]3(O[C@H](C)CC4=CCCC43)c3c(Br)cccc32)cc1 (some centres not stated)	5%[8.59 µM]	-6%[8.59 µM]
CO[C@@H]1CC[C@@]2(C)[C@@H](CC[C@@]3(C)[C@H]2CC=C2[C@H]4CC(C)(C)[C@H](O)[C@@H](OC(C)=O)[C@]4(CO)[C@H](O)C[C@]23C)[C@@]1(C)CO (tested in a mixture with another compound)	-24%[17.8 µM]	9%[17.8 µM]
C=C(C)C1CC23C(=O)[C@]4(C(=O)c5ccccc5)C[C@@]5(C)CCC(CC2C1(C)C)(C4=O)[C@@]35OC (some centres not stated)	9%[8.59 µM]	-2%[8.59 µM]
SMILES	Marburg entry	Lassa entry
CN(C)CCCN1c2ccccc2CCc2ccc(Cl)cc21	8.9µM*	11µM*!
c1ccc2c(c1)Sc1ccccc1N2C[C@@H]1CN2CCC1CC2	12%	3%
O=S(=O)(c1cccc2c(Cl)cccc12)N1CCCNCC1	8.9µM*	u
CCN(CC)CCNC(=O)c1cnn(-c2ncc3c(n2)-c2ccc(OC)cc2CC3)c1C	13µM*	u
C=CCOC(=O)N[C@H](C(C(=O)OC)=C(C)NCc1ccccc1)c1cccc(F)c1	u	5%[8.59 µM]
NC(=O)c1ccc([N+](=O)[O-])cc1Cl	9%	2%
CN(C)CCOc1ccccc1Cc1ccccc1	u	10%
O=C(C1CCCCC1)N1C[C@H](O)[C@H](n2cc(C3CC3)nn2)C[C@@H]1c1ccccc1	22%	2%
CCCCCCN1C[C@@H](n2cc(COC(=O)c3ccccc3)nn2)[C@H](O)C[C@H]1c1ccc(Cl)cc1	u	-20%
Cc1cnc(-n2ncc(C(=O)NCCc3cccnc3)c2C)nc1-c1ccc(F)cc1	u	-13%
CC[C@@H]1CN2CCc3cc(OC)c(OC)cc3[C@H]2C[C@@H]1C[C@@H]1NCCc2cc(O)c(OC)cc21	u	0.35µM*
CN(C)c1ccc2c(-c3ccccc3)c3ccc(=[N+](C)C)cc-3oc2c1	2.5µM*	3.2µM*
